# Of roughly 8,800 targets only a part is listed; those with a hit were picked by preference. About 0.5% of all pairs of compound and target were hits. Values without a mark were called inactive.
# Experiments:
# Experiment in all cases: log2 fold change, soluble protein after heating vs DMSO (PISA); higher = thermal stabilisation; K562 lysate, 10 uM; active = over 0.2 and 3.5 SD of the protein, either way, in both replicates (recomputed)
# erlotinib = compound: C#Cc1cccc(Nc2ncnc3cc(OCCOC)c(OCCOC)cc23)c1 [erlotinib]
# Summary of the method: (§1)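 Following dounce homogenisation of K562 pellets in PBS pH 7.4 with 1 mM MgCl2, crude extract at 1 mg/mL protein was incubated for 30 min with 10 μM compound. Aliquots were then heated for 3 min over 48°C-58°C and pooled, NP-40 was added to 0.5% at 4°C, and soluble protein was recovered as the supernatant at 21,000xg for 90 min. Channel-sum-equalised TMTpro 16plex LC-MS/MS quantified this protein. Each value, from duplicates, is a log-two fold change in thermal stability relative to solvent controls.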
# [1] = compound: C/C(=N\NC(=O)C1=CC(=CC=C1)S(=O)(=O)N2CCOCC2)/C3=C(C=CC(=C3)Cl)O
# Summary of the method: as §1
# [2] = compound: C1=CC(=CC=C1C2=NC3=C(N2)C=C(C=C3)C(=O)N)OC4=CC=C(C=C4)Cl
# Summary of the method: as §1
# [3] = compound: C1=CC2=C(C=CC(=C2)/C=C\3/C(=O)NC(=NCC4=CC=CS4)S3)N=C1
# Summary of the method: as §1
# [4] = compound: C1=CC2=NC=CN=C2C=C1/C=C/3\C(=O)NC(=O)S3
# Summary of the method: as §1
# [5] = compound: C1=CC=C(C=C1)C2=NC(=C(N2)C3=CC=NC=C3)C4=CC(=C(C=C4)Cl)O
# Summary of the method: as §1
# [6] = compound: C1=CC=C2C(=C1)C3=NNC4=CC=CC(=C43)C2=O
# Summary of the method: as §1
# [7] = compound: C1CCN(C1)C(=O)NC2=CC=CC(=C2)NC3=NC=C(C(=N3)NCCC4=CN=CN4)Br
# Summary of the method: as §1
# [8] = compound: C1CN(CCC1(CC2=CC=C(C=C2)Cl)N)C3=NC=NC4=C3C=CN4
# Summary of the method: as §1
# IRAK-1-4 Inhibitor I = compound: C1COCCN1CCN2C3=CC=CC=C3N=C2NC(=O)C4=CC(=CC=C4)[N+](=O)[O-] [IRAK-1-4 Inhibitor I]
# Summary of the method: as §1
# ibrutinib = compound: C=CC(=O)N1CCC[C@@H](n2nc(-c3ccc(Oc4ccccc4)cc3)c3c(N)ncnc32)C1 [ibrutinib]
# Summary of the method: as §1
# [9] = compound: CC(=O)c1cnc2ccc(-c3cc(Cl)c(O)c(Cl)c3)nc2c1N[C@H]1CC[C@H](CN(C)C)CC1
# Summary of the method: as §1
# ralimetinib = compound: CC(C)(C)Cn1c(N)nc2ccc(-c3[nH]c(C(C)(C)C)nc3-c3ccc(F)cc3)nc21 [ralimetinib]
# Summary of the method: as §1
# [10] = compound: CC(C)(O)CC(=O)NCCn1ccc2ncnc(Nc3ccc(Oc4cccc(C(F)(F)F)c4)c(Cl)c3)c21
# Summary of the method: as §1
# [11] = compound: CC(C)C1=C2N=C(C=C(N2N=C1)NCC3=CC=CC=C3)NCCCCCCN
# Summary of the method: as §1
# [12] = compound: CC1=C(C(CC(=O)N1)C2=CC=C(C=C2)C(F)(F)F)C(=O)NC3=C(C=C4C(=C3)C=NN4)F
# Summary of the method: as §1
# [13] = compound: CC1=C(C2=C(C=C1)C(=O)C3=CC=CC=C3N2CCCN)C
# Summary of the method: as §1
# [14] = compound: CC1=C(C=C(C=C1)NC(=O)C2=CC(=CC=C2)C(C)(C)C#N)NC3=CC4=C(C=C3)N=CN(C4=O)C
# Summary of the method: as §1
# [15] = compound: CC1=C(C=C(C=C1)NC(=O)C2=CC(=CC=C2)N(C)C)NC(=O)C3=CC=C(C=C3)O
# Summary of the method: as §1
# [16] = compound: CC1=CC=C(C=C1)SC2=C3C=C(SC3=CN=C2)C(=O)N
# Summary of the method: as §1
# Sequence of UniProt Q9Y6I4 (Q9Y6I4 whole entry, looked up): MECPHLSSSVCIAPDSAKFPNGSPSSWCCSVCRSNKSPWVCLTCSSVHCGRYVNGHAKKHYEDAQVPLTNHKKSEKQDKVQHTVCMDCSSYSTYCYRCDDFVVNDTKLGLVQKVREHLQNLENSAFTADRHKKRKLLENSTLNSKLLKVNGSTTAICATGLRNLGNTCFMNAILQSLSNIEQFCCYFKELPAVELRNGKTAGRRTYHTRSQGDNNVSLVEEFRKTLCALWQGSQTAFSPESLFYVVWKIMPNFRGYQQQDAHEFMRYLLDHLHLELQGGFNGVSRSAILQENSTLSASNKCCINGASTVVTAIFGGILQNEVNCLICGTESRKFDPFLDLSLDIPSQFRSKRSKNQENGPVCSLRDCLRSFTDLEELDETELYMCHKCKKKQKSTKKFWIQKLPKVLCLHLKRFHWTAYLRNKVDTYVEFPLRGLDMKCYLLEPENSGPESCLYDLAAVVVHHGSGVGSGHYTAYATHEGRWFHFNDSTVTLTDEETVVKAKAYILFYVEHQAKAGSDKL
# Sequence of UniProt Q96K21 (Q96K21 whole entry, looked up): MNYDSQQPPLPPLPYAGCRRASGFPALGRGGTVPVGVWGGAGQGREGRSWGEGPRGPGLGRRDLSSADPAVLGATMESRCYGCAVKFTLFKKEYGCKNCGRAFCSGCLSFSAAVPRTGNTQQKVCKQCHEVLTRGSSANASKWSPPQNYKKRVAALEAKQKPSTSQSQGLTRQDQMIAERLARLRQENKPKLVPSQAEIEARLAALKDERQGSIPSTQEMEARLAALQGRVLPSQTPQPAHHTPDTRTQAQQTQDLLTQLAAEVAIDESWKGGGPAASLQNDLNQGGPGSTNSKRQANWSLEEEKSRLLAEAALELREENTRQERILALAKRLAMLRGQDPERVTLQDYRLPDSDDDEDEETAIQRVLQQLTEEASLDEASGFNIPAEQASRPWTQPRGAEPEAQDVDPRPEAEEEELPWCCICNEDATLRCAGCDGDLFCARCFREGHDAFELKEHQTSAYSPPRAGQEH
# Sequence of UniProt P04004 (P04004 whole entry, looked up): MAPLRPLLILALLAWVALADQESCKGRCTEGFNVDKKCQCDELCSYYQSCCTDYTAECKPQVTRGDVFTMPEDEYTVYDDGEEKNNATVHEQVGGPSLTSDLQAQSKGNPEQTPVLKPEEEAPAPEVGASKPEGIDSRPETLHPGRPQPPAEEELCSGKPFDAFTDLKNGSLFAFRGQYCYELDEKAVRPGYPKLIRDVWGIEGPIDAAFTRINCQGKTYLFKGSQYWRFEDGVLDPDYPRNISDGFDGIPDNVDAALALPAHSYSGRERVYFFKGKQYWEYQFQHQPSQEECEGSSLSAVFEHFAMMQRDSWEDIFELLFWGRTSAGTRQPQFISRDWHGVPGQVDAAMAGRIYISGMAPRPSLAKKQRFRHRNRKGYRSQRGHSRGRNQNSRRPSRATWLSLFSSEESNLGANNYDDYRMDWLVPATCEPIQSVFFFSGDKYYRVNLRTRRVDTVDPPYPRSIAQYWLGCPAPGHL
# Sequence of UniProt Q9HAD4 (Q9HAD4 whole entry, looked up): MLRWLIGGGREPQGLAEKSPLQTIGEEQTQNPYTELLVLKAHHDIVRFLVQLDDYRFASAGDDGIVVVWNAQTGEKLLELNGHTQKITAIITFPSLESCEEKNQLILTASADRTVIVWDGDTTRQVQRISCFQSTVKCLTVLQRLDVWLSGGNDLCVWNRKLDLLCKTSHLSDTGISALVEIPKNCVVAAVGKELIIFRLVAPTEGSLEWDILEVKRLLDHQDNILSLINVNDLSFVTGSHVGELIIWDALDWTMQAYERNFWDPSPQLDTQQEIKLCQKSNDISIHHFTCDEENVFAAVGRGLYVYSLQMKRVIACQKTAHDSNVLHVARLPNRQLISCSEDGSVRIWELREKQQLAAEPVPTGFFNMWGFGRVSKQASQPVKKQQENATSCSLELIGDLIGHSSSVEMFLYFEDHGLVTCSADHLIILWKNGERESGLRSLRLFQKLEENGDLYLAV
# Sequence of UniProt Q9NUE0 (Q9NUE0 whole entry, looked up): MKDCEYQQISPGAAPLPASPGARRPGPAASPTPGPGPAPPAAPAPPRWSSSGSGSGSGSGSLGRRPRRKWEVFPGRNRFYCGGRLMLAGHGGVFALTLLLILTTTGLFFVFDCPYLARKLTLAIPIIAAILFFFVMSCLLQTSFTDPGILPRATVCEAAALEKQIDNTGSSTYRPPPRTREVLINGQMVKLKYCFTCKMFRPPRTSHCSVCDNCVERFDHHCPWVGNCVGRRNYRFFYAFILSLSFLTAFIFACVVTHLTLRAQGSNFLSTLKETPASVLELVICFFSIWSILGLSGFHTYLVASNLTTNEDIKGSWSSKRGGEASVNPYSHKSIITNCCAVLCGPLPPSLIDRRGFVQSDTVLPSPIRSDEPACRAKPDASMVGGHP
# Sequence of UniProt Q9UN37 (Q9UN37 whole entry, looked up): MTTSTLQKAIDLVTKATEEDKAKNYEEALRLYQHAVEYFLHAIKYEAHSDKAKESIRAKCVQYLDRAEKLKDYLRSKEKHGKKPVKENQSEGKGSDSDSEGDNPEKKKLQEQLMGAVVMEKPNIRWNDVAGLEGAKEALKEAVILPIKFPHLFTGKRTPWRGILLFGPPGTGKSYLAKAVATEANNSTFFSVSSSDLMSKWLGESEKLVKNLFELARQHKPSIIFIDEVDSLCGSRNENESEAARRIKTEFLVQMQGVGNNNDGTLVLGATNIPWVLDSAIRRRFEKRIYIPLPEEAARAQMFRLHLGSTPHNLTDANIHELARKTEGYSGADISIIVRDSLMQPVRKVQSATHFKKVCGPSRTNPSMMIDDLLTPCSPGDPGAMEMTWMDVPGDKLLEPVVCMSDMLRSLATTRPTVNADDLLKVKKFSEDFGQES
# Sequence of UniProt Q96JH7 (Q96JH7 whole entry, looked up): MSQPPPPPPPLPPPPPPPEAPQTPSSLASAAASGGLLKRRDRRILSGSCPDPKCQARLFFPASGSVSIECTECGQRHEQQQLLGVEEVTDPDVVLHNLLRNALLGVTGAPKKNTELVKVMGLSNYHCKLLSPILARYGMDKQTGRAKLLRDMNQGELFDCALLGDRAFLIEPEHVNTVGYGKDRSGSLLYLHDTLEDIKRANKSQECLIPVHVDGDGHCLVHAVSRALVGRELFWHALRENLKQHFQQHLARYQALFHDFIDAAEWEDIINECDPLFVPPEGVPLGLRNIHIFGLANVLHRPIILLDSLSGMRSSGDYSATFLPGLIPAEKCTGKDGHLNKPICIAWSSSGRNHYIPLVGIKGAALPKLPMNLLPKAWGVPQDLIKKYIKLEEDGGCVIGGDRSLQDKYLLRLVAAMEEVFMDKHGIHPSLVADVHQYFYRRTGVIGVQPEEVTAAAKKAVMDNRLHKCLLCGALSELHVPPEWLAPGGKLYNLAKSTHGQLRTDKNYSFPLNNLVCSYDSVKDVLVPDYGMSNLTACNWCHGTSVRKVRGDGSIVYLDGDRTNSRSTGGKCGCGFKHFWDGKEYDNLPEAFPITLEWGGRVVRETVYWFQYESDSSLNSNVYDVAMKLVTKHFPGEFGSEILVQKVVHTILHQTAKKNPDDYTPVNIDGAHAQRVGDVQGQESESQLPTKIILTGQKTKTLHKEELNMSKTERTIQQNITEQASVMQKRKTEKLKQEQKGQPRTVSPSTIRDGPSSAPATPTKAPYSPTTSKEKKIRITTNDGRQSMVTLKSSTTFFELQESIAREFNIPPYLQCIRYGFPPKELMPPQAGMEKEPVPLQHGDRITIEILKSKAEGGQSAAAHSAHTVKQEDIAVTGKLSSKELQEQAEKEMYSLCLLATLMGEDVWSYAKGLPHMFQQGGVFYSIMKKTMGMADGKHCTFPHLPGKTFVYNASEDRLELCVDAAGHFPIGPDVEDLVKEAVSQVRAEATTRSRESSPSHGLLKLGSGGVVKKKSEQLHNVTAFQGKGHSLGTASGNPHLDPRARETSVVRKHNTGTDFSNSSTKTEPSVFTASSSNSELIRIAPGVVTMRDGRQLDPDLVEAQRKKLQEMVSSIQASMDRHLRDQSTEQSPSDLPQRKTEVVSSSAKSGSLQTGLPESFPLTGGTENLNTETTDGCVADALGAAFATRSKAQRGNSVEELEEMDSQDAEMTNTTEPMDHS
# Sequence of UniProt Q86WB0 (Q86WB0 whole entry, looked up): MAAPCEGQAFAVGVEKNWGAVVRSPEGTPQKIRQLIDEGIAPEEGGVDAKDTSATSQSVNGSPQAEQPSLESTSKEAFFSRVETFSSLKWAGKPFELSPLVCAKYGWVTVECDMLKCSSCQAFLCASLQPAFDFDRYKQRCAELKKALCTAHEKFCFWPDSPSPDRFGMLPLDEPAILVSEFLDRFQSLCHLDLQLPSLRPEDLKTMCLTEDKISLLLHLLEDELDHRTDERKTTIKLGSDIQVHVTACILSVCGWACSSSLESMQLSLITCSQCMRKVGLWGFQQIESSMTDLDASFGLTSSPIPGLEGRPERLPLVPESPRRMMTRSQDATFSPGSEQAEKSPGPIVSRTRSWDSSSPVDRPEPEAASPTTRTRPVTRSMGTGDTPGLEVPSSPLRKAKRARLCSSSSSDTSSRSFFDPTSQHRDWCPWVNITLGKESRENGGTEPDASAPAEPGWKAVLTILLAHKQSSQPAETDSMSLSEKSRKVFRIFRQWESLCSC
# Sequence of UniProt Q9BZI7 (Q9BZI7 whole entry, looked up): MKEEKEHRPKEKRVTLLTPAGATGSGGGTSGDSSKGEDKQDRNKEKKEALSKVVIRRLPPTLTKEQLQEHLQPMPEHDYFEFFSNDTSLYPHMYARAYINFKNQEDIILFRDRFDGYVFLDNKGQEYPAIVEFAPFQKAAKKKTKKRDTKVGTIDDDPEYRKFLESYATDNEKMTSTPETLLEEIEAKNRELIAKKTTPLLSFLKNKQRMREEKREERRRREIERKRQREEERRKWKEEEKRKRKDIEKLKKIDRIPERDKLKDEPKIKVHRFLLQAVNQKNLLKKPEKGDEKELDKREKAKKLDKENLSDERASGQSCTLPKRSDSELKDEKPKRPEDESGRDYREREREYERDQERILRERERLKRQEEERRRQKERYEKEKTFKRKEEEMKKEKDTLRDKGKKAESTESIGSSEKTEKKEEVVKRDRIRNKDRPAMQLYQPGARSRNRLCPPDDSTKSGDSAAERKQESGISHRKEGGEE
Target,log2 fold change (erlotinib),log2 fold change [1],log2 fold change [2],log2 fold change [3],log2 fold change [4],log2 fold change [5],log2 fold change [6],log2 fold change [7],log2 fold change [8],log2 fold change (IRAK-1-4 Inhibitor I),log2 fold change (ibrutinib),log2 fold change [9],log2 fold change (ralimetinib),log2 fold change [10],log2 fold change [11],log2 fold change [12],log2 fold change [13],log2 fold change [14],log2 fold change [15],log2 fold change [16]
USP3 (UniProt Q9Y6I4),-0.001,0.05,0.033,0.031,0.018,0.011,0.014,-0.037,0.035,-0.044,0.01,0.048,0.042,-0.027,0.014,0.024,0.011,-0.014,0.016,-0.025
VARS (UniProt P26640),0.031,0.035,-0.031,0.007,0.03,0.019,-0.035,0.021,-0.002,0.011,0.015,-0.003,0.042,0.018,0.032,0.006,-0.047,0.001,0.041,0.035
YTHDC2 (UniProt Q9H6S0),-0.008,0.065,0.012,0.027,0.02,-0.001,0.074,-0.019,0.029,0.002,0.003,0.009,0.061,0.021,0.013,0.003,-0.023,-0.003,0.019,-0.018
VCPIP1 (UniProt Q96JH7),-0.054,-0.04,-0.002,0.053,-0.037,0.041,0.006,0,0.038,-0.035,0.002,0.01,0.009,0.011,-0.029,-0.021,-0.05,-0.007,0.048,-0.017
ZDHHC18 (UniProt Q9NUE0),0.265,-0.057,-0.371,-0.052,-0.135,0.004,0.038,-0.022,0.075,0.13,-0.103,0.057,0.093,-0.017,-0.137,0.019,0.209,-0.022,0.073,-0.01
ZFYVE19 (UniProt Q96K21),-0.017,-0.056,0.016,-0.024,-0.026,0.055,0.007,-0.031,0.012,-0.027,-0.051,-0.031,-0.004,0.009,-0.015,-0.028,-0.067,-0.037,-0.013,-0.042
UQCC2 (UniProt Q9BRT2),0.037,0.044,-0.039,0.06,0.001,-0.007,0,-0.05,-0.023,0.016,0.054,0,0.006,0.01,0.018,-0.022,0.016,0.007,-0.016,-0.012
WRN (UniProt Q14191),-0.003,-0.048,0.005,0.006,0.057,0.011,-0.077,0.02,-0.012,-0.013,0.02,-0.008,0.021,-0.055,-0.016,0.023,0.019,-0.016,0.016,-0.048
WDR41 (UniProt Q9HAD4),-0.071,-0.044,-0.021,0.015,-0.027,-0.113,0.031,-0.091,0.049,0.029,-0.163,-0.004,0.017,0.088,-0.015,0.03,-0.054,0.164,-0.049,0.015
UPF3B (UniProt Q9BZI7),-0.026,-0.109,0.042,0.02,-0.005,0.017,-0.014,-0.018,-0.008,0.008,-0.011,0.024,0.007,-0.006,-0.021,0.018,-0.04,0.008,-0.001,-0.003
USE1 (UniProt Q9NZ43),0.019,0.31 (active),-0.026,-0.062,0,-0.038,-0.06,0.019,0.025,0.056,-0.039,-0.026,-0.095,-0.102,-0.086,0.024,-0.025,-0.007,0.007,0.027
WEE1 (UniProt P30291),0.079,-0.014,-0.091,-0.051,0.019,0.01,-0.006,-0.07,0.021,0.056,-0.028,0.139,-0.017,-0.062,-0.031,-0.032,-0.012,0.023,-0.105,-0.038
VTN (UniProt P04004),-0.065,-0.006,0.003,-0.033,0.107,-0.096,-0.129,-0.065,-0.042,0.043,-0.019,-0.007,0.01,-0.044,0.028,0.088,0.017,-0.011,0.155,-0.04
VPS4A (UniProt Q9UN37),0.051,0.005,-0.076,0.043,-0.014,-0.017,-0.15,0.029,-0.037,-0.037,0.001,0,0.013,0.035,0,-0.035,-0.046,-0.039,0.045,0.025
ZC3HC1 (UniProt Q86WB0),0.011,-0.123,-0.006,0.005,-0.009,0.007,0.009,0.011,0.018,-0.003,-0.021,0.013,0.033,-0.004,-0.003,0.012,0.004,-0.002,0.006,0.013
WIPI2 (UniProt Q9Y4P8),-0.006,-0.042,-0.009,0.064,-0.037,-0.003,0.035,-0.054,-0.047,0.021,0.047,0.019,0.026,0.018,0.022,0.042,-0.018,0.006,-0.013,-0.003
